Laboratory results from the supplement of paper PMC8975748.
Structures can show the parent of a compound that is named as a salt. ± gives the standard deviation of the averaged measurements.

How the values were obtained:
[1] = test system: Saccharomyces cerevisiae BY4741 SeMeCo community; test: z-score of prototroph abundance vs DMSO median; higher = larger share of this subpopulation than in DMSO controls; conditions: 10 µM; 24 h; SM minimal medium; subpopulation (auxotrophy): Prototroph
Summary of the method: (§1)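 Scoring was based on each subpopulation's abundance, expressed as a z-score against the vehicle-well median. A Saccharomyces cerevisiae BY4741 community with four plasmids, each restoring one auxotrophy and encoding a distinct fluorescent protein, was pre-grown overnight to OD600 1.0, diluted to 0.3, and added at 70 µl to 384-well plates acoustically predosed with library drugs (10 µM final). It then grew 24 h in minimal SM medium before paraformaldehyde fixation and automated confocal microscopy, with single-auxotroph fluorescent strains setting thresholds and autofluorescence correction.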

[2] = test system: Saccharomyces cerevisiae BY4741 SeMeCo community; test: z-score of subpopulation abundance vs DMSO median, subpopulation auxotrophic for M; higher = larger share of this subpopulation than in DMSO controls; conditions: 10 µM; 24 h; SM minimal medium; subpopulation (auxotrophy): M
Summary of the method: as §1

[3] = test system: Saccharomyces cerevisiae BY4741 SeMeCo community; test: z-score of subpopulation abundance vs DMSO median, subpopulation auxotrophic for L; higher = larger share of this subpopulation than in DMSO controls; conditions: 10 µM; 24 h; SM minimal medium; subpopulation (auxotrophy): L
Summary of the method: as §1

[4] = test system: Saccharomyces cerevisiae BY4741 SeMeCo community; test: z-score of subpopulation abundance vs DMSO median, subpopulation auxotrophic for H; higher = larger share of this subpopulation than in DMSO controls; conditions: 10 µM; 24 h; SM minimal medium; subpopulation (auxotrophy): H
Summary of the method: as §1

[5] = test system: Saccharomyces cerevisiae BY4741 SeMeCo community; test: z-score of subpopulation abundance vs DMSO median, subpopulation auxotrophic for LU; higher = larger share of this subpopulation than in DMSO controls; conditions: 10 µM; 24 h; SM minimal medium; subpopulation (auxotrophy): LU
Summary of the method: as §1

[6] = test system: Saccharomyces cerevisiae BY4741 SeMeCo community; test: z-score of subpopulation abundance vs DMSO median, subpopulation auxotrophic for LM; higher = larger share of this subpopulation than in DMSO controls; conditions: 10 µM; 24 h; SM minimal medium; subpopulation (auxotrophy): LM
Summary of the method: as §1

[7] = test system: Saccharomyces cerevisiae BY4741 SeMeCo community; test: z-score of subpopulation abundance vs DMSO median, subpopulation auxotrophic for HU; higher = larger share of this subpopulation than in DMSO controls; conditions: 10 µM; 24 h; SM minimal medium; subpopulation (auxotrophy): HU
Summary of the method: as §1

[8] = test system: Saccharomyces cerevisiae BY4741 SeMeCo community; test: z-score of subpopulation abundance vs DMSO median, subpopulation auxotrophic for UM; higher = larger share of this subpopulation than in DMSO controls; conditions: 10 µM; 24 h; SM minimal medium; subpopulation (auxotrophy): UM
Summary of the method: as §1

[9] = test system: Saccharomyces cerevisiae BY4741 SeMeCo community; test: z-score of subpopulation abundance vs DMSO median, subpopulation auxotrophic for HL; higher = larger share of this subpopulation than in DMSO controls; conditions: 10 µM; 24 h; SM minimal medium; subpopulation (auxotrophy): HL
Summary of the method: as §1

[10] = test system: Saccharomyces cerevisiae BY4741 SeMeCo community; test: z-score of subpopulation abundance vs DMSO median, subpopulation auxotrophic for HLU; higher = larger share of this subpopulation than in DMSO controls; conditions: 10 µM; 24 h; SM minimal medium; subpopulation (auxotrophy): HLU
Summary of the method: as §1

[11] = test system: Saccharomyces cerevisiae BY4741 SeMeCo community; test: z-score of subpopulation abundance vs DMSO median, subpopulation auxotrophic for HLM; higher = larger share of this subpopulation than in DMSO controls; conditions: 10 µM; 24 h; SM minimal medium; subpopulation (auxotrophy): HLM
Summary of the method: as §1

[12] = test system: Saccharomyces cerevisiae BY4741 SeMeCo community; test: z-score of subpopulation abundance vs DMSO median, subpopulation auxotrophic for HUM; higher = larger share of this subpopulation than in DMSO controls; conditions: 10 µM; 24 h; SM minimal medium; subpopulation (auxotrophy): HUM
Summary of the method: as §1

[13] = test system: Saccharomyces cerevisiae BY4741 SeMeCo community; test: z-score of subpopulation abundance vs DMSO median, subpopulation auxotrophic for LUM; higher = larger share of this subpopulation than in DMSO controls; conditions: 10 µM; 24 h; SM minimal medium; subpopulation (auxotrophy): LUM
Summary of the method: as §1

[14] = test system: Saccharomyces cerevisiae BY4741 SeMeCo community; test: z-score of subpopulation abundance vs DMSO median, subpopulation auxotrophic for HLUM; higher = larger share of this subpopulation than in DMSO controls; conditions: 10 µM; 24 h; SM minimal medium; subpopulation (auxotrophy): HLUM
Summary of the method: as §1

[15] = test system: Saccharomyces cerevisiae BY4741 SeMeCo community; test: z-score of subpopulation abundance vs DMSO median, subpopulation auxotrophic for U; higher = larger share of this subpopulation than in DMSO controls; conditions: 10 µM; 24 h; SM minimal medium; subpopulation (auxotrophy): U
Summary of the method: as §1

[16] = test system: Saccharomyces cerevisiae BY4741 SeMeCo community; test: z-score of subpopulation abundance vs DMSO median, subpopulation auxotrophic for HM; higher = larger share of this subpopulation than in DMSO controls; conditions: 10 µM; 24 h; SM minimal medium; subpopulation (auxotrophy): HM
Summary of the method: as §1

[17] = test system: Saccharomyces cerevisiae BY4741 SeMeCo community; test: mean cell size (pixel area) (pixels); higher = larger cells; conditions: 10 µM; 24 h; SM minimal medium
Summary of the method: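 Mean cell pixel area per well was determined by automated confocal microscopy with Harmony analysis of paraformaldehyde-fixed cells. The cells, a Saccharomyces cerevisiae BY4741 community of four plasmids that each complement one auxotrophy and carry a fluorescent marker, were incubated for 24 h with drug at a final 10 µM in SM medium in 384-well plates. Numbers are averaged over 3 replicates. Same SeMeCo high-content imaging drug screen: Selleck FDA-approved drugs at 10 µM, 24 h in SM medium, 384-well plates, 3 replicates.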

Structure (SMILES)	z-score of prototroph abundance [1]	z-score of subpopulation abundance [2]	z-score of subpopulation abundance [3]	z-score of subpopulation abundance [4]	z-score of subpopulation abundance [5]	z-score of subpopulation abundance [6]	z-score of subpopulation abundance [7]	z-score of subpopulation abundance [8]	z-score of subpopulation abundance [9]	z-score of subpopulation abundance [10]	z-score of subpopulation abundance [11]	z-score of subpopulation abundance [12]	z-score of subpopulation abundance [13]	z-score of subpopulation abundance [14]	z-score of subpopulation abundance [15]	z-score of subpopulation abundance [16]	mean cell size [17]
CCCc1nn(C)c2c(=O)[nH]c(-c3cc(S(=O)(=O)N4CCN(C)CC4)ccc3OCC)nc12 [Sildenafil]	1.69	-1.17	-1.03	-2.48	-0.5	-0.52	0.7	-0.73	-1.43	-0.35	-1.11	-0.61	-0.21	0.26			
CCn1cc(C(=O)O)c(=O)c2cc(F)c(N3CCN(C)CC3)cc21 [Pefloxacin Mesylate Dihydrate]	-0.64	1.25	-0.36	0.39	-0.04	-0.32	0.28	0.05	0.3	0.03	0.88	-0.06	-0.46	-0.42	0.5	0.71	
CN(C)c1ccc(O)c2c1C[C@H]1C[C@H]3[C@H](N(C)C)C(=O)C(C(N)=O)=C(O)[C@@]3(O)C(=O)C1=C2O [Minocycline HCl]		0.32	-0.03	-0.15	0.63	0.75	-0.3	0.25	0.73	0.06	0.31	-0.12	0.3	0.19	0.78	-0.22	
Clc1ccc(COC(Cn2ccnc2)c2ccc(Cl)cc2Cl)cc1 (centres undefined) [Econazole nitrate]	-8.44	-2.24	-3.48	15.7	1.14	-1.64	12.4	10.3	5.56	6.46	10.7	6.6	1.67		3.05	2.52	
COC(=O)C1=C(C#N)NC(C)=C(C(=O)OC(C)C)C1c1cccc([N+](=O)[O-])c1 (centres undefined) [Nilvadipine]		1.61	-0.93		-1.37	-0.12	-1.66	-0.73		-0.56	2.28	-0.21		0.19	-1.16	1.37	
NC[C@H]1O[C@H](O[C@H]2[C@H](O)[C@@H](O[C@H]3O[C@H](CO)[C@@H](O)[C@H](N)[C@H]3O)[C@H](N)C[C@@H]2N)[C@H](O)[C@@H](O)[C@@H]1O [Kanamycin sulfate]	-0.43	0.84	1.91		-0.08	1.55			1.08	0.63	-0.02	0.21	0.52	-0.1	-0.55	1.34	
CC1(C)S[C@@H]2[C@H](NC(=O)Cc3ccccc3)C(=O)N2[C@H]1C(=O)O.CCN(CC)CCOC(=O)c1ccc(N)cc1 [Penicillin G Procaine]		0.35	0.99	1.75	0.41	1	0.54		2.5	0.81	0.43		1.6	1.65	-0.07		12.2 ± 0.22
C/C=C\c1ccc(O)c(OC)c1 [Isoeugenol]		0.59	0.4	-0.8	-0.07	0.87	-0.46	1.01	-0.5	0.2	-0.07		0.33	0.03	0.4	0.2	12.02 ± 0.031
CCOC(=O)C1=C[C@@H](OC(CC)CC)[C@H](NC(C)=O)[C@@H](N)C1 [Oseltamivir Phosphate]	1.28	-0.5	0.45	0.58	-0.72	0.27	-0.98	-1.29	0.28	-0.07	0.29			0.24	-1.55	-0.4	12.42 ± 0.039
CCCCCCCCOc1ccccc1C(=O)Nc1ccc(C(=O)OCC[N+](C)(CC)CC)cc1 [Otilonium Bromide]		-2.04	-3.08		0.74	-2.38	3.65	-0.66	1.68	3.81	9.05			12.2	0.58	5.47	12.27 ± 0.099
CCOc1cc(N)c([N+](=O)[O-])cc1C(=O)NC1CCN(CC2CC=CCC2)CC1 (centres undefined) [Cinitapride Hydrogen Tartrate]	-1.19	0.87	-0.2	-0.46	0.88		0.74	1.35	-0.01	0.47	-0.29		0.94	0.5	1.07	0.24	12.3 ± 0.2
Oc1c(I)cc(Cl)c2cccnc12 [Clioquinol]	-17.7	-0.87	-0.06	9.23	10.4	5.23	16	6.49	9.34	41	119		9.68	22.7	-1.64	37.7	13.1 ± 0.49
CSc1nc2cc(Cl)c(Oc3cccc(Cl)c3Cl)cc2[nH]1 [Triclabendazole]	1.8	-9.19	-0.07	5.63	0.92	-2.65	2.73	-5.17	3.65	2.64	7.41		1.09	4.69	-0.92	-3.03	13.1 ± 0.54
CC[C@H]1OC(=O)[C@H](C)[C@@H](O[C@H]2C[C@@](C)(OC)[C@@H](O)[C@H](C)O2)[C@H](C)[C@@H](O[C@@H]2O[C@H](C)C[C@H](N(C)C)[C@H]2O)[C@](C)(O)C[C@@H](C)C(=O)[C@H](C)[C@@H](O)[C@]1(C)O [Erythromycin]	-0.5	0.24	1.96	1	0.03	1.38	-0.18	-0.8	2.42	1	0.66		1.19	0.28	-1.28	0.91	12.3 ± 0.15
